From the supplement of paper PMC6555819

Experiments:
Test in all cases: PBM binding z-score (relative to random genomic background probes); higher = stronger binding; sequences stand for … in GC…GCGATTGACAGCGTAGAATGAAGG
[1] = tested on: FXR:RXRa (NR concentration 270 nM, RXRa partner concentration 90 nM)
Procedure, shortened: (§1)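 Binding buffer was PBS pH 7.4 with 2% milk, 0.02% Triton X-100, 1 mM DTT, 0.2 mg/mL BSA and 0.4 mg/ml salmon testes DNA. In it, ligand-free nuclear receptor dimers were incubated 1 h on custom Agilent 4×180K protein-binding microarrays carrying double-stranded probes. Antibodies against each partner (one per run) detected binding, and z-scores were calculated against random background probes after regression normalization of scanned fluorescence.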

[2] = tested on: LXRa:RXRa (NR concentration 270 nM, RXRa partner concentration 90 nM)
Procedure, shortened: as §1

[3] = tested on: LXRa homodimer (NR concentration 270 nM)
Procedure, shortened: as §1

[4] = tested on: LXRb:RXRa (NR concentration 270 nM, RXRa partner concentration 90 nM)
Procedure, shortened: as §1

[5] = tested on: LXRb homodimer (NR concentration 270 nM)
Procedure, shortened: as §1

[6] = tested on: PPARa:RXRa (NR concentration 270 nM, RXRa partner concentration 90 nM)
Procedure, shortened: as §1

[7] = tested on: PPARg:RXRa (NR concentration 180 nM, RXRa partner concentration 90 nM)
Procedure, shortened: as §1

[8] = tested on: PPARg:RXRa 270nM:90nM, anti-RXR (NR concentration 270 nM, RXRa partner concentration 90 nM)
Procedure, shortened: as §1

[9] = tested on: PPARg:RXRa 30nM:10nM, anti-RXR (NR concentration 30 nM, RXRa partner concentration 10 nM)
Procedure, shortened: as §1

[10] = tested on: PPARg:RXRa 90nM:30nM, anti-RXR (NR concentration 90 nM, RXRa partner concentration 30 nM)
Procedure, shortened: as §1

[11] = tested on: PPARg:RXRa DBDmut IVT, anti-RXR (DBD mutation: RXRa K156A/R161A, NR concentration 270 nM, RXRa partner concentration 90 nM)
Procedure, shortened: as §1

[12] = tested on: PPARg:RXRa IVT, anti-PPARg (NR concentration 270 nM, RXRa partner concentration 90 nM)
Procedure, shortened: as §1

[13] = tested on: PPARg DBDmut:RXRa IVT, anti-PPARg (DBD mutation: PPARg1 K132A/R137A, NR concentration 270 nM, RXRa partner concentration 90 nM)
Procedure, shortened: as §1

[14] = tested on: PPARg DBDmut IVT, anti-PPARg (DBD mutation: PPARg1 K132A/R137A, NR concentration 270 nM)
Procedure, shortened: as §1

[15] = tested on: PPARg homodimer (NR concentration 180 nM)
Procedure, shortened: as §1

[16] = tested on: PXR:RXRa (NR concentration 270 nM, RXRa partner concentration 90 nM)
Procedure, shortened: as §1

[17] = tested on: PXR homodimer (NR concentration 270 nM)
Procedure, shortened: as §1

[18] = tested on: RARa:RXR (NR concentration 270 nM, RXRa partner concentration 90 nM)
Procedure, shortened: as §1

[19] = tested on: RARa homodimer (NR concentration 270 nM)
Procedure, shortened: as §1

[20] = tested on: RARb:RXRa (NR concentration 270 nM, RXRa partner concentration 90 nM)
Procedure, shortened: as §1

Sequence	PBM binding z-score [1]	PBM binding z-score [2]	PBM binding z-score [3]	PBM binding z-score [4]	PBM binding z-score [5]	PBM binding z-score [6]	PBM binding z-score [7]	PBM binding z-score [8]	PBM binding z-score [9]	PBM binding z-score [10]	PBM binding z-score [11]	PBM binding z-score [12]	PBM binding z-score [13]	PBM binding z-score [14]	PBM binding z-score [15]	PBM binding z-score [16]	PBM binding z-score [17]	PBM binding z-score [18]	PBM binding z-score [19]	PBM binding z-score [20]
CCTGCTAGGTCATTGTCAGCTAATCTACAGTATG	3.88	2.99	0.878	1.84	0.257	2.94	1.29	2.14	0.169	1.22	4.13	3.2	0.372	0.337	0.865	1.12	-0.0805	1.77	0.00948	3.55
GATACAGGGTAAAGGCCAGAGTACGCGTATTGAT	0.103	-0.0959	-0.132	0.0218	-0.658	2.46	4.52	5.45	3.7	5.48	1.02	2.64	0.254	-0.000144	0.5	0.017	-0.0145	0.137	-0.111	1.18
ATCTCTAGGTAACCACGTTCAGTGAATGCCGAAC	-0.0584	-0.141	0.335	-0.0295	0.814	0.308	0.571	0.503	0.0771	0.0954	2.95	2.6	1.15	0.998	0.238	-0.177	0.023	-0.2	0.526	0.324
TAGCATAGGTCATTCAGGGGCCAGTATAGAAAGC	6.82	5.38	1.82	4.56	1.73	5.15	3.49	4.27	1.5	3.18	1.02	2.08	0.638	0.381	5.69	4.14	0.0442	5.79	1.25	4.4
TCTATTGGTTGAAGGGCAACCGACGAGTCCGTTT	0.476	0.767	0.01	0.546	0.657	1.23	0.669	2.98	3.37	3.23	1.93	0.82	0.765	0.266	1.09	0.725	0.614	0.74	0.718	1.55
CCTCACGGGTCACTGACAGGTTATAGCATTTGGA	4.72	3.72	0.511	3.24	-0.196	4.66	3.37	3.34	0.625	1.85	1.77	2.15	-0.537	-0.176	1.89	3.33	0.0959	3.98	0.868	3.85
TCTCGGAGGACACGAAGGTCCGAGCTTTCCAGAG	0.324	-0.29	-0.723	-0.734	-1.4	0.0732	-0.408	0.645	1.71	1.12	1.24	-0.478	-0.785	-1.37	-0.731	-0.253	-0.438	-0.322	-1.26	1.56
